Source: ChEMBL document CHEMBL3988442, “University of Dundee, Small-Polar-MMV Screening Library” (2021)
For some of these results: Measured potencies and affinities stand elsewhere.

Columns and labels:
Set-up in all cases: scale not given: direction of the effect not stated beside the values
[1] = target: Protein translocase subunit SecA (Escherichia coli (strain K12)) (UniProt P10408); experiment: Assay to Identify E. coli SecA ATPase Inhibitors; assay type: functional; conditions: 30 µM
[2] = target: T1, Ubiquitin-activating enzyme e1, putative (Leishmania donovani (strain BPK282A1)) (UniProt E9BSI1); experiment: Leishmania donovani Ubiquitin Activating Enzyme (LdE1); assay type: functional; conditions: 30 µM
T1 sequence (whole entry): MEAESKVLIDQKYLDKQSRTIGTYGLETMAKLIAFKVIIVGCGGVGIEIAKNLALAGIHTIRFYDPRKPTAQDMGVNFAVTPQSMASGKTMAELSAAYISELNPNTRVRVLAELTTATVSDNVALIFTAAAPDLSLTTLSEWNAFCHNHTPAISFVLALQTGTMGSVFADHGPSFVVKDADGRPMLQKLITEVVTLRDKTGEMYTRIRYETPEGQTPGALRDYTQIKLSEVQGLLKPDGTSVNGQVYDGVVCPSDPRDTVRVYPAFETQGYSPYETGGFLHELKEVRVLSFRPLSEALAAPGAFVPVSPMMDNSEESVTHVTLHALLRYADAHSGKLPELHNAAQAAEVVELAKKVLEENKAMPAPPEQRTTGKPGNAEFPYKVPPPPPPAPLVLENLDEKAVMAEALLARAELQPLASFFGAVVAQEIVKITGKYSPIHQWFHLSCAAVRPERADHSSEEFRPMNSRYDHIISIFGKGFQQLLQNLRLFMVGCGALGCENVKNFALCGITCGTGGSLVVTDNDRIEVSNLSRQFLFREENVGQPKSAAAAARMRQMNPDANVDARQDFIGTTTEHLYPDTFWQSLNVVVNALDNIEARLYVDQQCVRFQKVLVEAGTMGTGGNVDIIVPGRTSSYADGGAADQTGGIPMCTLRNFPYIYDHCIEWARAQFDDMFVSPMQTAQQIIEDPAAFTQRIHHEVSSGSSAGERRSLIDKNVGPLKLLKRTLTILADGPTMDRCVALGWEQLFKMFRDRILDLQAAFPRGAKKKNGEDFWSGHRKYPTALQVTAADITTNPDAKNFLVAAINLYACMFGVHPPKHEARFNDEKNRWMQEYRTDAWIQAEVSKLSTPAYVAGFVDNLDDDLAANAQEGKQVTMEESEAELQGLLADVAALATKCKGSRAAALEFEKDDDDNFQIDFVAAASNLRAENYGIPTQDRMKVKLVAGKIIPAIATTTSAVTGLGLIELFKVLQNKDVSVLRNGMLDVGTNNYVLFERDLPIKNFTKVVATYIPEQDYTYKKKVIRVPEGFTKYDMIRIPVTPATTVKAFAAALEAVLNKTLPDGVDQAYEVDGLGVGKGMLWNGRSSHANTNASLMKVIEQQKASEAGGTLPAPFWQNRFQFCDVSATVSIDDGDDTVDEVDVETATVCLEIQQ

[3] = target: AMP-activated protein kinase, AMPK (Homo sapiens) (UniProt P54646+O43741+P54619+Q9UGJ0+Q9Y478+Q13131+Q9UGI9); experiment: AMP-dependent Kinase enzyme assay. An in vitro enzyme assay that detects ADP turnover that is directly proportional to AMPK activity. This uses naive AMPK that is activated during the assay with MK-8722; assay type: functional; conditions: 30 µM
[4] = target: Sialic acid-binding Ig-like lectin 9 (Homo sapiens) (UniProt Q9Y336); experiment: Hs-Siglec9 ALPHAscreen SOP 20170721; conditions: 10 µM
[5] = system: Trypanosoma cruzi; experiment: Trypanosoma cruzi phosphomannomutase and mannose-1-phosphate guanylyltransferase assay; assay type: functional; conditions: 10 µM
[6] = target: T2, Arginase-2, mitochondrial (Homo sapiens) (UniProt P78540); experiment: in vitro enzyme assay to detect the production of urea directly proportional to the activity of Arginase II; assay type: functional; conditions: 33.3 µM; note: in the data most compounds retested in dose-response had high values
T2 sequence (whole entry): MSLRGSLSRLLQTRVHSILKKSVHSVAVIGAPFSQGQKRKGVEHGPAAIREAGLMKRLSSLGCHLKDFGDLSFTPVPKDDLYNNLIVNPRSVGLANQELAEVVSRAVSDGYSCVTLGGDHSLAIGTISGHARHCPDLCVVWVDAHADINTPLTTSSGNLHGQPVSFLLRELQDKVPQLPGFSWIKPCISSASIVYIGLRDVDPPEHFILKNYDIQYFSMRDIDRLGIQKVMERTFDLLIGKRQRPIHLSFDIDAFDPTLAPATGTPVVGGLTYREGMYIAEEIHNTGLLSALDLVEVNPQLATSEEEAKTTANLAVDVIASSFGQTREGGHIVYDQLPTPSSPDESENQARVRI

[7] = target: T3, Proteasome subunit beta (Trypanosoma cruzi) (UniProt O96673); experiment: Trypanosoma cruzi proteasome chymotrypsin-like activity (TcProtChymo) assay.; note: in the data most compounds retested in dose-response had high values; assay type: functional; conditions: 9.37 µM
T3 sequence (whole entry): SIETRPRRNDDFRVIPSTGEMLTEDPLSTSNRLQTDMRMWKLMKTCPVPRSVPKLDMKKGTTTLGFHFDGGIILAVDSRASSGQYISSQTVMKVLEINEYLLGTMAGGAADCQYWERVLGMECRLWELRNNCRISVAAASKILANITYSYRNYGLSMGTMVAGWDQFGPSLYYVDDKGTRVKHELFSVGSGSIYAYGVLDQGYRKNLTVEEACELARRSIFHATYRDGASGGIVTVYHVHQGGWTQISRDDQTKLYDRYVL

[8] = organism: Homo sapiens; experiment: To identify inhibition of the IFN signalling (Jak-Stat) pathway via expression of an eGFP reporter gene under the control of an IFN-stimulated response element (ISRE) containing MxA promoter.; assay type: functional; conditions: 30 µM
[9] = target: T4, Tyrosyl-tRNA synthetase, putative (Trypanosoma cruzi (strain CL Brener)) (UniProt Q4DSP6); experiment: Trypanosoma cruzi tyrosyl tRNA synthetase (TcYRS) _High Tyrosine SOP; assay type: functional; conditions: 30 µM; note: in the data most compounds retested in dose-response had high values
T4 sequence (whole entry): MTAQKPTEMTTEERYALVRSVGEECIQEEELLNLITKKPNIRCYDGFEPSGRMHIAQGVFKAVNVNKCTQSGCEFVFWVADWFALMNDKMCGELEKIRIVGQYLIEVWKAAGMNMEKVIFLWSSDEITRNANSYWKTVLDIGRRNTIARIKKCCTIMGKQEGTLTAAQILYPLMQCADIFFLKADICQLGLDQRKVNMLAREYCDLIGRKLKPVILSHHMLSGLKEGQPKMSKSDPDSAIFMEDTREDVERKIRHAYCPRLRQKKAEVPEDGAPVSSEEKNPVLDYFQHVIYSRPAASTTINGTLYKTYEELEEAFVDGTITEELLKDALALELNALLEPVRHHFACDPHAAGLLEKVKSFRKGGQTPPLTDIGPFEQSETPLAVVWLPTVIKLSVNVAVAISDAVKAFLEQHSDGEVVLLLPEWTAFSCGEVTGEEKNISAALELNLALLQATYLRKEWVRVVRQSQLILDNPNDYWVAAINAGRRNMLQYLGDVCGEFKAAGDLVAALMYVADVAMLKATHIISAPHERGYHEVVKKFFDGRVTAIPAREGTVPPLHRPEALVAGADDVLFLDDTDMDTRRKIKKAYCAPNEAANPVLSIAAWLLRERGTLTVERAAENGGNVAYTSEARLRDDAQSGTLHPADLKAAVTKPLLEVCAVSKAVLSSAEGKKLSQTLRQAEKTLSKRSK

[10] = target: T4, Tyrosyl-tRNA synthetase, putative (Trypanosoma cruzi (strain CL Brener)); experiment: Trypanosoma cruzi tyrosyl tRNA synthetase (TcYRS) SOP; assay type: functional; conditions: 30 µM
[11] = target: Chromo domain-containing protein 1 (Saccharomyces cerevisiae (strain ATCC 204508 / S288c) (Baker's yeast)) (UniProt P32657); experiment: ScCHD-1 Enzyme Inhibition Assay; assay type: functional; conditions: 30 µM; note: in the data most compounds retested in dose-response had high values
Sequence of Chromo domain-containing protein 1 (Saccharomyces cerevisiae (strain ATCC 204508 / S288c) (Baker's yeast)) (P32657 whole entry, the tested form may be a part): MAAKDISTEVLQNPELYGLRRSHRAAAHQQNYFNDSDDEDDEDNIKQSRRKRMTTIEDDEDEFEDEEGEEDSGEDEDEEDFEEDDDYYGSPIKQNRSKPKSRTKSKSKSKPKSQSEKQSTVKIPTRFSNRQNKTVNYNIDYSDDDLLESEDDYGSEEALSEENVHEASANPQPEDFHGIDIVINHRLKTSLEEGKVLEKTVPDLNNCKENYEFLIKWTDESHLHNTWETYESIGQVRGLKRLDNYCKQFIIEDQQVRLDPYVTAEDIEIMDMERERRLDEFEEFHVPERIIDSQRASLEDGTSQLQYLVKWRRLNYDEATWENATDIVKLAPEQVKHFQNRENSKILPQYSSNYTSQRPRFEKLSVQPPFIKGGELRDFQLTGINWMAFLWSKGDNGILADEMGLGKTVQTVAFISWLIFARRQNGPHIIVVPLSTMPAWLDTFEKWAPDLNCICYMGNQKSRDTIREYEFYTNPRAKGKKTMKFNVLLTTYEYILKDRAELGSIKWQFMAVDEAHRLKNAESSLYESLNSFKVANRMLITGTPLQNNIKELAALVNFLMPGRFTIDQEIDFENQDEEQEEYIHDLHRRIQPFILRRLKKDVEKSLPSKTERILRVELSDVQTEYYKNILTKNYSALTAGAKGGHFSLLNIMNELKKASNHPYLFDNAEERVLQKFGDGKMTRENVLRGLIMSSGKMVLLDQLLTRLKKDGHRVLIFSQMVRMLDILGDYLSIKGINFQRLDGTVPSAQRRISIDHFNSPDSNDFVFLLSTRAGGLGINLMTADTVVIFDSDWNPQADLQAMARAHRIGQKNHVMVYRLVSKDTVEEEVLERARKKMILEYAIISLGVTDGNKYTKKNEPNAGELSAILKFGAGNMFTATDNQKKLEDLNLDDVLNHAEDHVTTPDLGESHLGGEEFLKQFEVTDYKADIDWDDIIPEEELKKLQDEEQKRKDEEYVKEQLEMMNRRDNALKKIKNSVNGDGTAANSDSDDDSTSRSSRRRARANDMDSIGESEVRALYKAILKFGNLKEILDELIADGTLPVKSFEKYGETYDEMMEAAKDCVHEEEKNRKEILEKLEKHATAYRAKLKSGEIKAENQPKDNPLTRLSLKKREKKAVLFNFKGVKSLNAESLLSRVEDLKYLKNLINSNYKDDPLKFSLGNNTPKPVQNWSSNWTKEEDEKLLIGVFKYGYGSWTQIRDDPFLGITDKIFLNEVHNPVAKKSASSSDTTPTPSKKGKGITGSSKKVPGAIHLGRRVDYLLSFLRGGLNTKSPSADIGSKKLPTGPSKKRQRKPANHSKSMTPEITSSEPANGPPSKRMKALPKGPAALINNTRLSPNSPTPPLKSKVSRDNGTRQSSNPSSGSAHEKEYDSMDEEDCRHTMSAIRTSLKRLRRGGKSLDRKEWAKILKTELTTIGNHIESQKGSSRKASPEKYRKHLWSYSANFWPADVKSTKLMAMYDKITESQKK

Sequence of Sialic acid-binding Ig-like lectin 9 (Homo sapiens) (Q9Y336 whole entry): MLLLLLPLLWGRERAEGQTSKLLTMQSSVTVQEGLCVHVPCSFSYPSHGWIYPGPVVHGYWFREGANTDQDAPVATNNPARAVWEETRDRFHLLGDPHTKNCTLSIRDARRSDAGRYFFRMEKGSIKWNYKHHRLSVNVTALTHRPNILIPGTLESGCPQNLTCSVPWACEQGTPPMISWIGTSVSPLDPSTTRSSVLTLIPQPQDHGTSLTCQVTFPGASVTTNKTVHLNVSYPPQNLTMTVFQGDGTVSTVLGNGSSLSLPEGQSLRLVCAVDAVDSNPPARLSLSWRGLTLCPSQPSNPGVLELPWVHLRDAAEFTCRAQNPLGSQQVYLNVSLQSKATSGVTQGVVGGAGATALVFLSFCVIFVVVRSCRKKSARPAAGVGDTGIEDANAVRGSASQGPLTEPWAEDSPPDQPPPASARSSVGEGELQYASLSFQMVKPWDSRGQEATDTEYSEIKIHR
Sequence of Protein translocase subunit SecA (Escherichia coli (strain K12)) (P10408 whole entry): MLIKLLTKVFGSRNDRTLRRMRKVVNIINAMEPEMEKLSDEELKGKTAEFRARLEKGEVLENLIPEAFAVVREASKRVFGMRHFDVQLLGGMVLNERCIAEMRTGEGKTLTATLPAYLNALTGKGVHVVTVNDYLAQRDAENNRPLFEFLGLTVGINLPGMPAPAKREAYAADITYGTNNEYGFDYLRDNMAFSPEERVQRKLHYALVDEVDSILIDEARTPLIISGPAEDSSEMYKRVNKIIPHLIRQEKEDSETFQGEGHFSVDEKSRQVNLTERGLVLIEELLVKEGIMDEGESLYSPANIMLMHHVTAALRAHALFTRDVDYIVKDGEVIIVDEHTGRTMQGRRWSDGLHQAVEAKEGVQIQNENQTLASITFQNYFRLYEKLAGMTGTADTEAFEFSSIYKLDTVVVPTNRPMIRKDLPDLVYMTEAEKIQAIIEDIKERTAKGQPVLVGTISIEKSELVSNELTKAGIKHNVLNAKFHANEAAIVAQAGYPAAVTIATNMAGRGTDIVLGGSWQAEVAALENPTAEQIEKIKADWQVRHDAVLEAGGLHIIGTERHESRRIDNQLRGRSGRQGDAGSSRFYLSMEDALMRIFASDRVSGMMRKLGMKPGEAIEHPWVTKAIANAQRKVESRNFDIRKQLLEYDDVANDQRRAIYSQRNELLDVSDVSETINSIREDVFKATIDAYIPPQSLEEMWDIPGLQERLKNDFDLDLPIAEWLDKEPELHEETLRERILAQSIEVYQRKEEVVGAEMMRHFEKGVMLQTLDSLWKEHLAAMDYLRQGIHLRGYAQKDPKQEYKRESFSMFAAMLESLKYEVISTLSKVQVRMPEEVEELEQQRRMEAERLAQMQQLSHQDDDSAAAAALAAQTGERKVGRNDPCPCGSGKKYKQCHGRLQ

| Compound | Percent Effect [1] [%] | Percent Effect [2] [%] | Percent Effect [3] [%] | Percent Effect [4] [%] | Percent Effect [5] [%] | Percent Effect [6] [%] | Percent Effect [7] [%] | Percent Effect [8] [%] | Percent Effect [9] [%] | Percent Effect [10] [%] | Percent Effect [11] [%] |
| --- | --- | --- | --- | --- | --- | --- | --- | --- | --- | --- | --- |
| CCc1ccccc1NC(=O)N1CCn2cnc(COC)c2C1 | -3.57 | 8.11 | -9.76 | 17.5 | 5.38 | 15.1 | 0.601 | 17.8 | 5.38 | -1.24 | -5.57 |
| O=C(CCn1ccccc1=O)Nc1ccc(F)c(Cl)c1 | -5.08 | 8.11 | -4.38 | 0.784 | -2.44 | 3.72 | 10.7 | -1.47 | 4.3 | 6.17 | -7.68 |
| Cc1ccc(NC2CCN(C(=O)COCC(F)(F)F)CC2)nn1 | -6.28 | 6.33 | -2.75 | 3.15 | -1.95 | -2.37 | 10.1 | 12.1 | 2.08 | 2.53 | 3.78 |
| Cc1cc(-c2cnc(N3CCNC(=O)C3)nc2-c2cccnc2C)on1 | -2.87 | 8 | 5.98 | 8.08 | 1.97 | -2.1 | 7.49 | 1.83 | 5.32 | 11.5 | -10.5 |
| CC(Cn1cccn1)NC(=O)Nc1ccc(N(C)C)nc1 (stereo not given) | -4.33 | 1.39 | -12.7 | -12 | -7.09 | 0.883 | 22.3 | 10.8 | 1.05 | -2.56 | -1.82 |
| COC(=O)C(c1cc(F)ccc1F)N(C)C(=O)c1cccnc1O (stereo not given) | -4.02 | 6.33 | 7.36 | -2.25 | -1.33 | 0.645 | 10.3 | -7.9 | 1.04 | 12.7 | -12.9 |
| Cn1c(Nc2cn[nH]c2)c(C#N)c(=O)n(C)c1=O | -7.22 | 5.41 | -1.11 | -6.81 | -8.31 | -1.74 | 14.3 | -8.26 | -3.23 | 1.24 | -4.94 |
| COc1ccccc1CN(C)c1nccc(-c2cn(C)nc2C)n1 | -1.09 | 5.33 | 2.11 | 8.22 | 4.58 | 24 | 16 | 34.9 | 6.01 | 16.1 | -5.41 |
| O=C(C1CC=CC1)N1CCc2c(COCc3ccncc3)cncc2C1 | 0.346 | 5.48 | 3.39 | 12.2 | 0.198 | -1.2 | 29.9 | -4.59 | 11.5 | 11.1 | -4.36 |
| Cc1nccn1C1CCCN(C(=O)c2ccc(N(C)C)nc2)C1 (stereo not given) | -4.63 | 7.89 | -3.59 | 3.06 | 6.26 | -1.08 | 7.36 | 7.13 | 7.39 | 18.5 | -0.744 |
| CC(=O)N(Cc1ncc(C)o1)C1CCN(Cc2noc(C)n2)C1 (stereo not given) | -3.16 | 26 | -5.5 | -2.16 | 6.76 | -3.16 | 11.9 | 1.88 | 8.57 | 30.6 | 2.25 |
| c1cnn(CC2CCCCN2c2ncnc3sccc23)c1 (stereo not given) | -7.65 | -5.33 | 0.901 | 5.7 | -2.63 | -1.56 | 6.45 | 29.1 | -0.546 | -1.24 | -3.05 |
| Cc1noc([C@@]23CCO[C@@H]2CCN(C(=O)c2sccc2C)C3)n1 | -3.07 | 5.33 | 2.33 | -2.88 | 2.12 | -46.1 | 0.513 | 1.48 | 1.04 | 0 | 1.44 |
| Cc1nc(-c2ccc(Cl)s2)sc1C(=O)NCCS(N)(=O)=O | -5.36 | 10.8 | 20 | 14.1 | -1.95 | 2.4 | 9.34 | 6.3 | 5.94 | 13.4 | 0.478 |
| O=C(O)C1(Cc2cccc(-c3ccc(F)c(F)c3)c2)CCOCC1 | -3.39 | 1.35 | 13.4 | 4.42 | -1.78 | 1.16 | 5.93 | 28.6 | -15.1 | -11.7 | -15 |
| O=C(O)C1(Cc2cc(-c3cccc(F)c3)no2)CCOCC1 | -3.27 | 6.76 | 11.7 | 6.38 | -3.75 | -3.02 | 7.8 | -7.88 | 2.15 | 3.9 | -5.82 |
| Cc1nc(C)n(CC2CCCN(Cc3nnc(C(C)(C)C)o3)C2)n1 (stereo not given) | -3.5 | 10.5 | 5.56 | -2.35 | 5.55 | 0 | 7.77 | -1.74 | 2.13 | 5.2 | -3.94 |
| Cc1ccc(C(=O)N2CCSCC2)cc1NC(=O)Cn1cncn1 | -4.05 | 16.4 | -5.58 | 10.2 | 7.74 | -7.98 | 17.6 | -4.75 | 6.25 | 18.5 | -7.01 |
| Cc1ccc(Nc2nccc(C3CN(CC(N)=O)C3)n2)nc1 | -6.39 | 20.3 | 2.38 | 3.4 | 7.12 | -5.8 | 17.2 | 10.7 | 8.6 | 24.7 | -14.1 |
| O=C(NCCCn1cccn1)C1(c2ccc(F)cc2)CC1 | 0.73 | 16.4 | 0.361 | 3.37 | 3.72 | 10.4 | 8.87 | -5.73 | 6.45 | 12.5 | -4.26 |
